# Columns and labels:
# Experiment in all cases: PBM binding z-score (relative to random genomic background probes); higher = stronger binding; sequences stand for … in GC…GCGATTGACAGCGTAGAATGAAGG
# [1] = tested on: FXR:RXRa (NR concentration 270 nM, RXRa partner concentration 90 nM)
# Summary of the method: (§1)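 On custom Agilent 4×180K arrays, double-stranded probes with 34-nt variable regions carried direct-repeat seeds, single-nucleotide variants, half-site ablations or random human genomic background. Ligand-free nuclear receptor dimers were applied for 1 h, and binding was read with antibodies against each partner (one per run). Binding z-scores come from regression-normalized fluorescence, with the random background probes as reference.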
# [2] = tested on: LXRa:RXRa (NR concentration 270 nM, RXRa partner concentration 90 nM)
# Summary of the method: as §1
# [3] = tested on: LXRa homodimer (NR concentration 270 nM)
# Summary of the method: as §1
# [4] = tested on: LXRb:RXRa (NR concentration 270 nM, RXRa partner concentration 90 nM)
# Summary of the method: as §1
# [5] = tested on: LXRb homodimer (NR concentration 270 nM)
# Summary of the method: as §1
# [6] = tested on: PPARa:RXRa (NR concentration 270 nM, RXRa partner concentration 90 nM)
# Summary of the method: as §1
# [7] = tested on: PPARg:RXRa (NR concentration 180 nM, RXRa partner concentration 90 nM)
# Summary of the method: as §1
# [8] = tested on: PPARg:RXRa 270nM:90nM, anti-RXR (NR concentration 270 nM, RXRa partner concentration 90 nM)
# Summary of the method: as §1
# [9] = tested on: PPARg:RXRa 30nM:10nM, anti-RXR (NR concentration 30 nM, RXRa partner concentration 10 nM)
# Summary of the method: as §1
# [10] = tested on: PPARg:RXRa 90nM:30nM, anti-RXR (NR concentration 90 nM, RXRa partner concentration 30 nM)
# Summary of the method: as §1
# [11] = tested on: PPARg:RXRa DBDmut IVT, anti-RXR (DBD mutation: RXRa K156A/R161A, NR concentration 270 nM, RXRa partner concentration 90 nM)
# Summary of the method: as §1
# [12] = tested on: PPARg:RXRa IVT, anti-PPARg (NR concentration 270 nM, RXRa partner concentration 90 nM)
# Summary of the method: as §1
# [13] = tested on: PPARg DBDmut:RXRa IVT, anti-PPARg (DBD mutation: PPARg1 K132A/R137A, NR concentration 270 nM, RXRa partner concentration 90 nM)
# Summary of the method: as §1
# [14] = tested on: PPARg DBDmut IVT, anti-PPARg (DBD mutation: PPARg1 K132A/R137A, NR concentration 270 nM)
# Summary of the method: as §1
# [15] = tested on: PPARg homodimer (NR concentration 180 nM)
# Summary of the method: as §1
# [16] = tested on: PXR:RXRa (NR concentration 270 nM, RXRa partner concentration 90 nM)
# Summary of the method: as §1
# [17] = tested on: PXR homodimer (NR concentration 270 nM)
# Summary of the method: as §1
# [18] = tested on: RARa:RXR (NR concentration 270 nM, RXRa partner concentration 90 nM)
# Summary of the method: as §1
# [19] = tested on: RARa homodimer (NR concentration 270 nM)
# Summary of the method: as §1
# [20] = tested on: RARb:RXRa (NR concentration 270 nM, RXRa partner concentration 90 nM)
# Summary of the method: as §1
Sequence,PBM binding z-score [1],PBM binding z-score [2],PBM binding z-score [3],PBM binding z-score [4],PBM binding z-score [5],PBM binding z-score [6],PBM binding z-score [7],PBM binding z-score [8],PBM binding z-score [9],PBM binding z-score [10],PBM binding z-score [11],PBM binding z-score [12],PBM binding z-score [13],PBM binding z-score [14],PBM binding z-score [15],PBM binding z-score [16],PBM binding z-score [17],PBM binding z-score [18],PBM binding z-score [19],PBM binding z-score [20]
GCTATTAGTTGAATGGGCAACCGAATGATTCTCG,-0.277,-0.309,-0.219,-0.351,-0.317,-0.737,0.129,-0.166,-0.146,0.0794,0.75,-0.332,-0.684,0.178,-0.436,-0.587,-0.28,-0.707,0.153,-0.226
CCTACTGGGCCATGAGGTCATTGATATCAACGTT,3.57,2.77,1.87,3.24,-0.168,4.19,4.59,4.66,2.55,4.53,4.24,5.54,0.512,-0.0861,2.41,4.71,3.85,4.49,0.257,2.91
GCGACTGGGGCATCACCAGGTTACCATAACTTAA,-0.25,-0.178,-0.0644,0.637,-0.712,1.02,1.1,0.672,-0.379,0.216,3.65,3.39,-0.477,-0.785,0.0676,0.244,-0.357,0.695,-0.656,0.96
CAAACTAGGTCAAAGTTCAAAGTCGAGCCAACCA,7.56,6.56,5.94,5.99,2.08,7.43,13.3,10.7,12.3,12.8,8.26,8.92,2.7,3.37,3.22,6.38,5.12,7.88,1.43,5.27
AGAACGATGGCAATGAGTTGATAGCACGGGTGGC,-0.517,-0.814,-0.366,-1.05,-0.645,-0.643,0.654,-0.25,-0.674,-0.599,-0.597,-0.751,0.0197,-0.258,-0.596,-0.563,-0.0123,-0.325,-0.149,-0.604
CCGACTGGGTCAAGGTTACCATAACGCACAGCCA,3.19,2.1,0.079,2.21,-0.717,4.15,6.25,5.71,3.15,5.32,5.21,5.93,0.445,-0.0986,1.69,2.17,0.366,2.76,0.448,3.62
CCTTACGGGTCACGAGGTTATAGCTCGACGAGCG,6.98,4.79,0.064,3.92,0.048,6.3,7.52,6.72,3.42,5.91,3.64,5.56,3.54,1.04,3.72,4.94,-0.0531,6.5,1.15,4.36
TAGCCTAGGTCATGTGGGCCAGTATAGTGTCGGC,4.35,2.97,0.553,1.85,0.185,3.53,2.11,2.75,0.388,1.46,1.81,3.41,-0.502,-0.513,0.832,1.47,-0.447,2.33,-0.278,3.81
TTTATTAGTTGATTAGGGCAACCGAAACAGCGGA,0.664,0.617,0.865,0.942,1.33,1.15,0.565,1.71,1.69,1.72,1.46,2.1,1.84,1.94,1.68,0.473,0.839,0.832,2.38,1.24
CCAGACAGGTGATAAGGTAACTCAGCCTCGATTA,0.336,0.0665,-0.0911,0.157,-0.187,0.51,0.555,0.114,0.063,0.191,0.812,0.261,0.0987,-0.29,1.14,-0.0216,0.227,0.472,0.984,0.359
TCGAGTAGGTTACCAACGGGGCATTCAGCTTTCT,0.106,1.75,-0.787,0.579,-1.13,1.15,0.374,1.13,1.03,0.692,3.15,2.64,-0.246,0.0471,-0.456,-0.0163,-0.774,0.402,-1.51,0.936
TCTCGGAGGACACGCAGGTCAGAGCTTTCCAGAG,0.587,0.453,-0.198,0.321,-1.1,1.22,-0.00527,0.98,1.99,1.12,1,0.776,-0.915,-1.54,0.365,1.1,0.213,1.15,-0.493,2.67
GGAACGAGGGCATTCGAGTTGATATCATGGCGAT,1.43,2.06,-0.497,0.289,-0.383,1.64,1.04,0.683,0.332,0.448,2.99,2.26,-0.118,-0.698,0.277,3.8,1.54,0.922,-0.657,1.78
TCTGCCAGGTCAACGATGGTCAGCTAATCTGCTA,4.25,3.33,0.136,2.23,0.15,3.46,2.13,2.8,1.53,2.04,2.07,2.98,0.16,0.24,1.11,2.56,-0.453,2.89,-0.675,4.02
GGAACGAGGGCAAGTAGATAGCAGAGTTTGATGG,0.456,0.278,-0.397,-0.016,-0.00645,1.36,1.21,0.904,0.0838,0.493,3.61,2.59,-0.498,-0.505,-0.0596,0.344,0.589,0.247,-0.258,2.46
